# Hits are enriched below; roughly 2.4% of the tested compounds scored in any of these assays.
# POLI inh: DNA polymerase iota (human) inhibition; AID 588590; Potency, µM (doses to about 115 µM), inactives show at the top dose activity, negative = inhibition, hits mostly inhibitors; 1% of 390,000 active; Pol iota fluorescent replication assay, 10 min; Q9UNA4
#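 Fluorescent replication assay read twice, at 0 min and 10 min after adding 50 nM (final) substrate. Enzyme (10 nM) and compounds were first incubated 15 min at room temperature; enzyme-free buffer wells were negative controls.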
# FEN1 inh: inhibitors of human flap endonuclease 1. P39748. Recombinant FEN1 flap cleavage, fluorescence, 15 min. Potency, µM (highest dose often 114 µM), inactives show at the highest dose activity change, negative = inhibition, usual class: inhibitors. 0.35% of 390,000 active; also: % is scaled to controls: 0 for no effect and ±100 for the full control effect; nearly all actives have a fitted effect of over 65% in size
#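 Quantitative HTS format: each compound was titrated, incubated with 10 nM nuclease for 15 min at room temperature, then challenged with flap substrate at 50 nM final. Signal change over 15 min gave concentration–effect curves.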
# WRN inhibitor: WRN helicase (human) inhibition; WRN helicase unwinding, fluorescent forked duplex, kinetic; Potency, µM (doses to about 114 µM), inactives show top-dose activity change, negative = inhibition, usual class: inhibitors; 0.46% of 360,000 active; AID 651768; also: % is scaled to controls: 0 for no effect and ±100 for the full control effect; nearly all actives have a fitted effect of over 55% in size
#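 Fluorescence dequenching readout, ex 525 nm/em 598 nm, kinetic mode: forked duplex DNA (100 nM final) with adjacent fluorophore and quencher unwound by WRN (20 nM final) with 2 mM ATP. Compound preincubation 15 min, room temperature.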
# Pol eta inh: DNA polymerase eta (human) inhibition | Q9Y253 | recombinant Pol eta, fluorescent DNA replication assay | Potency, µM (doses to about 114 µM), for inactives: top-dose activity change, negative = inhibition, most hits filed as inhibitors | 1.2% of 390,000 active; also: % is scaled to controls: 0 for no effect and ±100 for the full control effect
#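 Pol eta (10 nM) was preincubated with compounds for 15 min at room temperature, after which fluorescent replication substrate (50 nM final) was added to start the reaction. Fluorescence was read kinetically at 0 and 10 min.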
# Pol beta inh: inhibitors of human DNA polymerase beta; 1.3% of 340,000 active; P06746; Pol beta primer extension/strand displacement, fluorescence kinetic; AID 485314; Potency, µM (series often up to 114 µM), for the others: at the highest dose activity change, negative = inhibition, most hits filed as inhibitors; also: % is scaled to controls: 0 for no effect and ±100 for the full control effect
#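 Pol beta (10 nM) was preincubated with compound for 15 min at room temperature. The reaction was then started with 50 nM substrate and read immediately and after a further 10 min at room temperature.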
# POLK inh: DNA polymerase kappa (human) inhibition; Potency, µM (titrated, usually from 107 µM), for inactives: at the top dose activity, negative = inhibition, most hits filed as inhibitors; AID 588579; Q9UBT6; purified Pol kappa, fluorescent DNA synthesis assay, 10 min; 0.53% of 400,000 active; also: % is scaled to controls: 0 for no effect and ±100 for the full control effect
#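 50 nM final substrate added after 15 min RT preincubation of 10 nM Pol kappa with compound; fluorescence read at 0 and 10 min.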
# Numbers without * were called inactive; ? = inconclusive; · = no result given; ! = a repeat was not active; [ ] = dose if it differs, or a comment. Calls follow the shape of the dose curve; as a rule, active = well fitted curve in the direction sought with a large enough effect; inconclusive = small, poorly fitted or top-dose-only effect, or another doubt; inactive = no such curve, though single readings can be large; an effect the other way counts as inactive or inconclusive. Potency is read from the fitted curve at half-maximal effect.
SMILES,POLI inh,FEN1 inh,WRN inhibitor,Pol eta inh,Pol beta inh,POLK inh
Cc1cc2nc3ccc(N(C)C)cc3nc2cc1N,6.3µM*,?,50µM*,?,·,?
COc1ccc(NC(=O)c2ccc(NC(=O)c3cccs3)cc2)cc1,-3%,-5%,-31%,0%,-6%,-9%
O=C(Nc1cccc(-c2nc3cccnc3s2)c1)C1c2ccccc2Oc2ccccc21,-74%,-13%,-27%[11.6 µM],8.9µM*,-15%,-6%
CC(=C/c1ccccc1)/C=N/NC(=O)c1ccc2nc[nH]c2c1,13%,-9%,3%,-4%,32µM*,0%
O=C1CCN(S(=O)(=O)c2ccccc2)C2CCCCC12 (configuration not stated),?,-4%,10%,-12%,3%,-18%
C=CCOc1ccc(/C=C2\SC(=S)N(C(C(=O)O)c3ccccc3)C2=O)cc1 (configuration not stated),?,1%,-13%[11.6 µM],79µM*,5%,-4%
CCOC(=O)C(C)N1C(=O)S/C(=C/c2cc(C)n(-c3ccccn3)c2C)C1=O (configuration not stated),-5%,-2%,-7%[57.1 µM],-19%,-3%,89µM*
CCCCC1=CC2=C(c3ccco3)C(=O)C(C)(OC(=O)c3ccc(OC)cc3)C(=O)C2=CN1Cc1ccccc1 (configuration not stated),?,-8%,-8%,50µM*,45µM*,-3%
O=C(Cc1cccs1)N/N=C/c1ccco1,-5%,3%,-4%,?,-25%,-20%
COC(=O)CSc1nc2c(c(-c3ccc(O)cc3)c1C#N)CCCC2,-19%,-3%,-11%,-13%,-2%,-3%
CCCCC/C=C\C/C=C\C/C=C\C=C\C(=O)CCCC(=O)O,·,·,·,·,·,8%[19.4 µM]
CCN(C(=O)CN1CCN(c2ccc(O)cc2)CC1)c1c(N)n(Cc2ccccc2)c(=O)[nH]c1=O,?,0%,-13%,12%,45µM*,-36%
CC(=O)Nc1ccc(S(=O)(=O)Nc2nc3nc(-c4ccccc4)cc(-c4ccccc4)n3n2)cc1,?,-4%,-12%,-4%,32%,79µM*
Cc1ccc(C(C[N+](=O)[O-])Sc2ccc(N)cc2)cc1 (configuration not stated),59%,0%,45µM*,-21%,-2%,-3%
NS(=O)(=O)c1ccc(CCNC(=O)CCC(=O)c2cccs2)cc1,-19%,20%,7%[11.6 µM],89µM*,·,-18%
Nc1cnccn1,9%,-5%,·,·,·,?
CCCN1C(=O)/C(=C/c2c(NCCCOC(C)C)nc3c(C)cccn3c2=O)SC1=S,-7%,-8%,?,-20%,-12%,-8%
CCCN1CNc2c(c(=O)[nH]c(=S)n2CCc2cccs2)C1,-9%,-12%,·,·,·,-10%
O=C1ON=C(c2ccccc2)/C1=C/c1ccc(OS(=O)(=O)c2ccccc2)cc1,-3%,-2%,?,?,-9%,-29%
O=c1cc(-c2ccccc2)oc2c1ccc1ccccc12,·,·,·,·,·,-11%[19.4 µM]
O=C(O)C1=CC(=C(c2ccc(O)c(C(=O)O)c2)c2ccc(O)c(C(=O)O)c2)C=CC1=O,0.05µM*!,0.79µM*,·,0.13µM*,0.022µM*,0.63µM*!
N#C/C(=C/c1cccn1-c1cccc(C(=O)O)c1)c1ccc(F)cc1,25µM*,15%,-2%[11.6 µM],25µM*,32µM*,?
CN1CCN(c2ncnc3ccc(-c4cccc(NS(C)(=O)=O)c4)cc23)CC1,·,·,·,·,·,8%[60.1 µM]
Cc1ccc(S(=O)(=O)N(C)C)cc1NC(=O)c1cc(-c2ccco2)nc2ccccc12,20µM*,10%,?,?,-1%,?
Cc1ccc(N2C(=O)/C(=C\c3ccco3)SC2=S)cc1,?,-1%,?,?,45µM*,79µM*
SMILES,POLI inh,FEN1 inh,WRN inhibitor,Pol eta inh,Pol beta inh,POLK inh
O=c1cc(-c2ccc(O)c(O)c2)oc2ccc3ccccc3c12,?,?,-30%,?,·,-24%
COc1ccc([N+](=O)[O-])cc1NC(=O)CCS(=O)(=O)c1ccc(Br)cc1,9%,-15%,-7%[11.6 µM],50µM*,16µM*,?
CN(C)c1ccc(C(=O)Oc2cc(O/N=[N+](\[O-])N(C)C)c([N+](=O)[O-])cc2[N+](=O)[O-])cc1,37%,?,·,·,·,-11%
O=C(Nc1ccc2[nH]c(=S)sc2c1)c1ccccc1,138%,-5%,?,-15%,11%,-6%
COc1ccc2oc(C(=O)Nc3nccs3)c(C)c2c1,18%,0%,0%,-21%,·,7%
O=C(N/N=C/c1ccncc1)c1cccs1,15%,-1%,-1%,4%,14%,5%
COc1ccc2cc3cc(C(=O)N4CCN(c5ccc(C(C)=O)cc5)CC4)sc3nc2c1Cl,14%,-3%,·,0%,-5%,-4%[60.1 µM]
C=Cc1ccc(CSc2nc(-c3ccccc3Cl)nc3c2Cc2c(CO)cnc(C)c2O3)cc1,17%,9%,·,-18%,-2%,-8%
COc1ccc(CCN2C(=O)C=CC2=O)cc1OC,31%,2%,32µM*,-19%,·,-12%
CCOc1ccc(C(=O)Nc2cccc(C(=O)O)c2)cc1Cl,14%,1%,-18%,-10%,7%,2%
CCN(CC)c1ccc(NC(=O)COc2ccc(-n3cnnn3)cc2)cc1,14%,-15%,-3%,-7%,·,-12%
COc1cc2c(NC3CCN(C)CC3)nc(N3CCCCC3)nc2cc1OCCOCCN1CCCC1,?,20µM*,·,·,·,-19%
Cc1ccc(NC(=O)c2nc[nH]c2C(=O)N2CCOCC2)c(C(=O)c2ccccc2)c1,79µM*,12%,-8%,-5%,?,-14%
Cn1c(Oc2ccc(Cl)cc2)nc2c1c(=O)n(Cc1ccc(F)cc1)c(=O)n2C,-4%,1%,·,-16%,3%,-3%
Cc1ccc(/C=C2\SC(=S)N(C3CCS(=O)(=O)C3)C2=O)o1 (configuration not stated),?,?,?,25µM*,32µM*,?
O=C(/C=C/c1ccc(O)c([N+](=O)[O-])c1)c1ccc2ccccc2c1,?,?,?,22µM*,?,-4%
O=C(O)C1CC=CCC1C(=O)Nc1ccc2c(c1)OCCO2 (configuration not stated),-16%,-1%,-3%,?,20µM*,-4%
